# The source made the active and inactive calls. How the source made its calls: active means hit-call score of the fitted dose curve at least 0.9, where 1 is the maximum; inactive means score below 0.9.
# Read-out: Interleukin-8 (IL8), CXCL8 (gene 3576)
# Assay: BSK_3C_IL8: BioMAP Diversity Plus: 3C Assay for Interleukin-8 (IL8) Biomarker Activity (AID 2283020)
# Settings: primary human endothelial cells (HUVEC); actives raise or lower the signal
# Protocol: BSK_3C is a cell-based, multiplexed-readout assay that uses umbilical vein endothelium, a human vascular primary cell, with measurements taken at 24 hours after chemical dosing in a 96-well plate.BSK_3C_IL8 is an assay component measured in the BSK_3C assay. It measures IL-8 antibody related to regulation of gene expression using ELISA technology.Data from the assay component BSK_3C_IL8 was analyzed into 1 assay endpoint. This assay endpoint, BSK_3C_IL8, was analyzed with bidirectional fitting relative to DMSO as the negative control and baseline of activity. Using a type of binding reporter, gain or loss-of-signal activity can be used to understand changes in the signaling as they relate to the gene CXCL8. Furthermore, this assay endpoint can be referred to as a primary readout, because this assay has produced multiple assay endpoints where this one serves a signaling function. To generalize the intended target to other relatable targets, this assay endpoint is annotated to the cytokine intended target family, where the subfamily is interleukins.
# The levels of cell surface (or secreted, indicated by the prefix "s") biomarker endpoints were measured by ELISA. Overt cytotoxicity to cells in confluent adherent cultures (all systems other than the BT system) was assessed by measuring total protein levels using sulforhodamine B (SRB) staining in parallel cultures at the time of biomarker measurements, indicated as SRB endpoints. For proliferation assays for adherent cell types, individual cell types are cultured at sub-confluence and relative cell numbers quantified by SRB staining at time points optimized for each system (48 h: 3C and CASM3C systems; 72 h: BT and HDF3CGF systems; 96 h: SAg system). SRB was performed by staining cells with 0.1% SRB after fixation with 10% TCA and reading wells at 560 nm.Viability and proliferation of PBMC (T cells) was quantified by Alamar Blue reduction for the SAg and BT systems. For PBMC viability (referred to as PBMC Cytotoxicity within the assay endpoint names), cells were plated (75,000/well in a 96-well plate) and then chemical samples added for 1 h before addition of activators, SEB and TSST-1 (20 ng/mL final concentration each). Cells were incubated for 90 h. Then, Alamar Blue (20 uL/well) (Invitrogen, Cat DAL1100) was added for 6 h, and the plates were read with a fluorescence microplate reader at 546/580 nm (excitation/emission). For PBMC proliferation, cells were plated and activated as above but incubated for only 16 h prior to addition of Alamar Blue. Plates were read after 6 h.
SMILES,AC50,outcome
COc1cc(-c2nc(NC(=O)c3cc4cc(C)cc(C)c4n3CC(=O)O)sc2CCC2CCCCC2)c(OC)cc1Cl,5.83 µM (active),
C1CCC(SSC2CCCCC2)CC1,,inactive
CCCCCCCC=O,,inactive
CCCc1cc(=O)[nH]c(=S)[nH]1,,inactive
O=c1[nH]cc(F)c(=O)[nH]1,,inactive
COc1ccc(C)cc1N,,inactive
CC1(C)NC(=O)NC1=O,,inactive
c1cc(-c2ccncc2)ccn1,,inactive
CCCCc1ccc2c(n1)[C@@H](c1ccc(OC)cc1C[C@H](C)C(=O)O)[C@H](C(=O)O)[C@H]2c1ccc2c(c1)OCO2,,inactive
CCCCCCCCCCCCCCCC,,inactive
NS(=O)(=O)c1cc2c(cc1Cl)NCNS2(=O)=O,,inactive
CC(=O)OC/C=C(\C)CCC=C(C)C,,inactive
CCCCCCCCCCCC(=O)OC,,inactive
Cc1ccc(N(C)C)cc1,,inactive
COc1ccc(S(=O)(=O)N2C(=O)[C@@](c3ccccc3OC)(N3C[C@H](O)C[C@H]3C(=O)N(C)C)c3cc(Cl)ccc32)c(OC)c1,31.5 µM (active),
Cc1ccc(C)c(C)c1,,inactive
CCc1c(C(=O)NN2CCCCC2)nn(-c2ccc(Cl)cc2Cl)c1-c1ccc(Br)cc1,7.69 µM (active),
O=c1c(O)c(-c2ccc(O)c(O)c2)oc2cc(O)cc(O)c12,14.5 µM (active),
O=C(N[C@@H](Cc1ccccc1)[C@@H](O)C(=O)N1C[C@@H](O)[C@@H](O)C1)c1cc2cc(Cl)ccc2[nH]1,,inactive
CN1CCN(Cc2cc(-c3ccc4[nH]c(=O)oc4c3)co2)[C@@H](c2ccc(F)cc2)C1,,inactive

SMILES,AC50,outcome
CC(C)c1ccc(C(=O)N=C(N)N)cc1S(C)(=O)=O,,inactive
Clc1cc(Cl)c(Cl)cc1Cl,,inactive
O=C(OCCCCCOC(=O)c1ccccc1)c1ccccc1,,inactive
FC(F)(F)C(F)(F)C(F)(F)C(F)(F)C(F)(F)C(F)(F)CCI,,inactive
COCCOC[C@H](CC1(C(=O)NC2CCC(C(=O)O)CC2)CCCC1)C(=O)Oc1ccc2c(c1)CCC2 (stereo not given in full),,inactive
Oc1ccc2ccccc2c1N=Nc1ccccc1,,inactive
C[Si]1(C)O[Si](C)(C)O[Si](C)(C)O[Si](C)(C)O1,,inactive
CCOc1ccc2c(c1)C(C)=CC(C)(C)N2,,inactive
C=CCc1ccc(O)c(OC)c1,,inactive
CC(=O)Oc1ccccc1C(=O)O,,inactive
Cc1ccc(C)c(O)c1C,,inactive
CCCCCC(=O)O,,inactive
Cc1c(C(=O)O)c(O)cc2c1C(=O)c1c(O)c([C@@H]3O[C@H](CO)[C@@H](O)[C@H](O)[C@H]3O)c(O)c(O)c1C2=O,,inactive
CCCCN(CCCC)CCCC,,inactive
CCNc1cccc(C)c1,,inactive
CC1=C(/C=C/C(C)=C/C=C/C(C)=C/CO)C(C)(C)CCC1,,inactive
Cc1ccc2ncccc2c1,,inactive
Oc1ccc2c(c1)OC[C@@H](N1CCC(O)(c3ccc(F)cc3)CC1)[C@H]2O,,inactive
Cc1cc(=O)[nH]c(=S)[nH]1,,inactive
CCCCC(CC)COC(=O)CC(C(=O)OCC(CC)CCCC)S(=O)(=O)O (stereo not given),30.6 µM (active),
